Test [1] in a line: Quantitative High-Throughput drug screen in 47 multiple myeloma cell lines against the NCATS MIPE library collection: Karpas620_DSMZ cell viability assay (AID 1918959). Further: nearly all actives have a fitted effect of over 30% in size. An outline of the steps: (§1)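 Steps: seed 500 cells per well; pin-transfer MIPE 4.0 library; incubate 48 h at 37C, 5% CO2, humidified; add CellTiter-Glo, 5 min room temperature; read luminescence.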
Test [2] in a line: Quantitative High-Throughput drug screen in 47 multiple myeloma cell lines against the NCATS MIPE library collection: KHM11_PLB cell viability assay (AID 1918962). Further: nearly all actives have a fitted effect of over 35% in size. An outline of the steps: as §1
The nature of test [3]: Quantitative High-Throughput drug screen in 47 multiple myeloma cell lines against the NCATS MIPE library collection: JIM3_ECACC cell viability assay (AID 1918963; further: nearly all actives have a fitted effect of over 35% in size). An outline of the steps: as §1
Test [4] is described as follows: Quantitative High-Throughput drug screen in 47 multiple myeloma cell lines against the NCATS MIPE library collection: JIM1_ECACC cell viability assay (AID 1918964). The method in brief:
(§2)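 Inhibition of cell viability is measured here. Each line was plated at 500 cells per well, treated with MIPE 4.0 drugs, kept 48 hours at 37C, then assayed for ATP content by CellTiter-Glo luminescence.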

A short description of test [5]: Quantitative High-Throughput drug screen in 47 multiple myeloma cell lines against the NCATS MIPE library collection: INA6_PLB cell viability assay (AID 1918965; further: nearly all actives have a fitted effect of over 55% in size). An outline of the steps:
(§3)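 CellTiter-Glo luminescence (ATP) after 48 h compound exposure, 37C/5% CO2; 500 cells/well; MIPE 4.0 approved/investigational drugs pinned in; DMSO = 100%, media only = 0% viability.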

Test [6] in a line: Quantitative High-Throughput drug screen in 47 multiple myeloma cell lines against the NCATS MIPE library collection: H1112_PLB cell viability assay (AID 1918967; further: nearly all actives have a fitted effect of over 30% in size). The method in brief: as §2
Test [7] in a line: Quantitative High-Throughput drug screen in 47 multiple myeloma cell lines against the NCATS MIPE library collection: Karpas25_ECACC cell viability assay (AID 1918968; further: nearly all actives have a fitted effect of over 35% in size). An outline of the steps:
as §2

The nature of test [8]: Quantitative High-Throughput drug screen in 47 multiple myeloma cell lines against the NCATS MIPE library collection: KMS27_JCRB cell viability assay (AID 1918970). Further: nearly all actives have a fitted effect of over 30% in size. Particulars: KMS27 myeloma cells, CellTiter-Glo ATP viability, 48 h; viability (% of DMSO): at 45.8 µM (top of the series). An outline of the steps: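 Viability inhibition screen, 48 h compound exposure, luminescent ATP read-out.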

The nature of test [9]: Quantitative High-Throughput drug screen in 47 multiple myeloma cell lines against the NCATS MIPE library collection: KMS12BM_JCRB cell viability assay (AID 1918971). Further: nearly all actives have a fitted effect of over 35% in size. The method in brief: (§4)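 Viability readout: CellTiter-Glo luminescence following 5 min room-temperature incubation with reagent. Prior exposure: 48 h, 37C, humidified 5% CO2, 500 cells per well.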
The nature of test [10]: Quantitative High-Throughput drug screen in 47 multiple myeloma cell lines against the NCATS MIPE library collection: KMS20_JCRB cell viability assay (AID 1918973). Further: nearly all actives have a fitted effect of over 45% in size. An outline of the steps: as §2
Test [11] in a line: Quantitative High-Throughput drug screen in 47 multiple myeloma cell lines against the NCATS MIPE library collection: KMS26_JCRB cell viability assay (AID 1918975). Further: nearly all actives have a fitted effect of over 45% in size. The method in brief: as §4
The nature of test [12]: Quantitative High-Throughput drug screen in 47 multiple myeloma cell lines against the NCATS MIPE library collection: MMM1_PLB cell viability assay (AID 1918976). Further: nearly all actives have a fitted effect of over 35% in size. An outline of the steps:
(§5)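 500 cells/well; MIPE 4.0 drugs pin-transferred; 48 h, 37C, 5% CO2. CellTiter-Glo, 5 min RT, luminescence. Controls: DMSO 100%, media 0%.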

Test [13] can be described thus: Quantitative High-Throughput drug screen in 47 multiple myeloma cell lines against the NCATS MIPE library collection: NCIH929_DSMZ cell viability assay (AID 1918978). Further: nearly all actives have a fitted effect of over 35% in size. The method in brief: as §5
The nature of test [14]: Quantitative High-Throughput drug screen in 47 multiple myeloma cell lines against the NCATS MIPE library collection: Karpas417_ECACC cell viability assay (AID 1918961). Particulars: Karpas417 myeloma viability, CellTiter-Glo ATP luminescence, 48 h; viability (% of DMSO): at 45.8 µM (top of the series). The method in brief: as §3
In general terms: In ATP-based viability assays light output follows the ATP content of the culture.

Test [15] can be described thus: Quantitative High-Throughput drug screen in 47 multiple myeloma cell lines against the NCATS MIPE library collection: MOLP8_DSMZ cell viability assay (AID 1918977). Further: nearly all actives have a fitted effect of over 45% in size. An outline of the steps:
as §5

Test [16] in a line: Quantitative High-Throughput drug screen in 47 multiple myeloma cell lines against the NCATS MIPE library collection: OCIMY1_PLB cell viability assay (AID 1918979). Further: nearly all actives have a fitted effect of over 35% in size. An outline of the steps:
as §5

A short description of test [17]: Quantitative High-Throughput drug screen in 47 multiple myeloma cell lines against the NCATS MIPE library collection: JJN3_DSMZ cell viability assay (AID 1918966; further: nearly all actives have a fitted effect of over 50% in size). The method in brief:
as §2

Test [18] can be described thus: Quantitative High-Throughput drug screen in 47 multiple myeloma cell lines against the NCATS MIPE library collection: KMS12PE_JCRB cell viability assay (AID 1918972). Further: nearly all actives have a fitted effect of over 30% in size. An outline of the steps: as §3

Records with an inconclusive call do not appear. Activity calls are given as the source filed them. The call rests on the fitted dose curve; in most records, active means well fitted curve in the direction sought with a large enough effect; inconclusive means small, poorly fitted or top-dose-only effect, or another doubt; inactive means no such curve, though single readings can be large; an effect the other way counts as inactive or inconclusive.
Potency means the concentration at half of the fitted maximal effect.

Turning to `COc1cc2c(Nc3ccc(Cl)c(Cl)c3F)ncnc2cc1OCC1C[C@@H]2CN(C)C[C@H]2C1`, the Potency in [1] was 4.18 µM (active); in test [2] it was 5.9 µM (active); in [3], 4.18 µM (active); in test [4] it was 14.8 µM (active); in [5] it was 1.48 µM (active); in test [6], 2.35 µM (active). In addition, the Potency in [7] is 2.35 µM (active); in test [8], 5.9 µM (active); in test [9] it was 5.26 µM (active); in test [10], 1.87 µM (active); in test [11], 2.35 µM (active); in test [12], 23.5 µM (active). Also, in test [13], the Potency is 2.09 µM (active).

Consider `CC(C=CC=C(C)C=CC1=C(C)CCCC1(C)C)=CC=CC=C(C)C=CC=C(C)C=CC1=C(C)CCCC1(C)C`, for which the Potency is 20.9 µM (active) in test [1], 9.35 µM (active) in test [14], 11.8 µM (active) in test [8] and 14.8 µM (active) in test [12]. The Potency result in test [3] and in test [9] was “inactive” in each case.

Turning to `Cn1cnc2c(F)c(Nc3ccc(Br)cc3F)c(C(=O)NOCCO)cc21`, the Potency in [1] was 0.0833 µM (active); in test [3], 0.372 µM (active); in [5], 0.0187 µM (active); in test [8], 0.0074 µM (active); in test [10], 0.0662 µM (active). For the same compound, the Potency result in [15] and in test [16] was “inactive” throughout.

`CS[C@H]1SC[C@@H]2C(=O)N(C)[C@H](C(C)C)C(=O)OC[C@H](NC(=O)c3cnc4ccccc4n3)C(=O)N[C@H](C)C(=O)N(C)[C@@H]1C(=O)N(C)[C@H](C(C)C)C(=O)OC[C@H](NC(=O)c1cnc3ccccc3n1)C(=O)N[C@H](C)C(=O)N2C`: the Potency in test [1] is 0.001 µM (active); in test [2], 0.0093 µM (active); in test [5], 0.001 µM (active); in test [17], 0.0053 µM (active); in test [6], 0.0118 µM (active); in test [7], 0.001 µM (active). Further, the Potency is 0.001 µM (active) in test [8]; 0.001 µM (active) in test [18]; 0.0132 µM (active) in test [11]; 0.0118 µM (active) in test [12]; 0.0047 µM (active) in [15]; 0.001 µM (active) in test [13]. Further, in [16], the Potency is 0.0209 µM (active).

For `CCCCCCCCCCCC(CC1OC(=O)C1CCCCCC)OC(=O)C(CC(C)C)NC=O` (stereo unspecified), the Potency result in test [1], in test [2], in test [3], in [4], in test [6] and in test [7] was “inactive” in each case. Further, the Potency entry in [13] was “inactive”. The Potency in test [5] is 0.332 µM (active); in [17], 23.5 µM (active); in test [9] it was 20.9 µM (active); in test [10], 0.0042 µM (active).

As to `CC(Cc1ccc(O)c(O)c1)(NN)C(=O)O` (stereo unspecified), the Potency result in [1], in [2], in test [4], in test [5], in [6] and in test [8] was “inactive” in each case. Also, the Potency entry in test [18] and in [13] was “inactive” throughout. For the same compound, the Potency is 23.5 µM (active) in test [17] and 26.4 µM (active) in [9].

Consider `Oc1cc2c(cc1O)C1c3ccc(O)c(O)c3OCC1(O)C2` (stereo unspecified), for which the Potency result in test [1], in [2], in test [3], in [6], in test [8] and in [9] was “inactive” in each case. The Potency result in test [18], in test [15], in test [13] and in [16] was “inactive” each time.

Take `CC(=O)N[C@H]1[C@@H]([C@H](O)[C@H](O)CO)OC(C(=O)O)=C[C@@H]1N=C(N)N`: the Potency result in [1], in test [2], in test [3], in [5], in [6] and in test [7] was “inactive” each time. For the same compound, the Potency entry in test [8], in test [9], in test [11], in test [13] and in [16] was “inactive” each time.
